High-throughput results deposited in PubChem by National Center for Advancing Translational Sciences (NCATS).
Rows were chosen to be rich in hits. Some 6.7% of all compounds tested hit in one or more screens of this group.
SW480 rereplic: A quantitative high throughput screen for small molecules that induce DNA re-replication in SW480 colon adenocarcinoma cells; Potency, µM (titrated, usually from 46.1 µM), for inactives: at the top dose re-replication activation, usual class: activators; AID 624297, 2012; SW480 DNA re-replication, Hoechst DNA content imaging, 48 h; 340,000 tested, 1.8% active; further: % of control where 0% means no effect; nearly all actives have a fitted effect of over 55% in size
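Hoechst fluorescence of nuclei (405 nm excitation, 500-530 nm emission) measured by plate-scanning imager after 48 hr compound exposure at 37 C; re-replication scored as increased number of nuclei with elevated intensity.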
KB-3-1 tox: qHTS assay for MDR1-selective chemotherapeutics: Primary screen using the parental adenocarcinoma cell KB-3-1; KB-3-1 viability, CellTiter-Glo ATP luminescence, 72 h; Potency, µM (highest dose often 46.1 µM), actives largely listed as cytotoxic; 400,000 tested, 1.4% active; AID 1347075, 2019; further: on the % scale 0 is the no-effect control and ±100 the full control effect; nearly all actives have a fitted effect of over 60% in size
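Parental KB-3-1 adenocarcinoma cells in phenol-red-free DMEM with 10% FBS were pin-treated with compounds at several concentrations, incubated 72 h at 37 °C, and viability read by CellTiter-Glo luminescence; concentration-effect curves were fitted after normalization.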
MCF10A rerep: A quantitative high throughput screen for small molecules that induce DNA re-replication in MCF 10a normal breast cells; MCF 10A DNA re-replication, Hoechst nuclear intensity, 48 h; Potency, µM (highest dose often 46.1 µM), for the others: at the highest dose activity, positive = re-replication, actives largely listed as activators; 350,000 tested, 2.9% active; AID 624296, 2012; further: % of control where 0% means no effect; nearly all actives have a fitted effect of over 50% in size
KB-V1 cytotox: qHTS assay for MDR1-selective chemotherapeutics: Primary screen using the drug-selected MDR subline cells KB-V1; KB-V1 MDR cells viability, CellTiter-Glo, 72 h; Potency, µM (titrated, usually from 46.1 µM), actives largely listed as cytotoxic; 400,000 tested, 3.4% active; further: on the % scale 0 is the no-effect control and ±100 the full control effect; nearly all actives have a fitted effect of over 60% in size
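Cytotoxicity toward P-gp-expressing KB-V1 cells was determined as loss of CellTiter-Glo luminescence after 72 h at 37 degrees C. Compounds were tested in quantitative HTS format across a concentration range, with curves fitted to normalized data.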
PINK1 modulator: A Quantitative High throughput Screen to Identify Chemical Modulators of PINK1 Expression | PINK1 immunofluorescence, high-content cytometry, 24 h | Potency, µM (top dose mostly 76.6 µM), without a hit: top-dose activation (PINK1 increase), hits mostly activators | 410,000 tested, 0.2% active | AID 624263, 2012; active means well fitted activation curve with a large enough effect; inconclusive means small, poorly fitted or top-dose-only effect; cell line not stated here; further: % of control where 0% means no effect; nearly all actives have a fitted effect of over 65% in size
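Readout is PINK1 immunofluorescence, quantified alongside mitochondrial, cell and nuclear markers by laser-scanning microplate cytometry. Cells from a stable line were exposed to compound titrations (5 concentrations) for 24 hours, with CCCP controls.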
* marks the source's active call; other numbers are inactive results; [ ] = remark or other dose. Unless noted, the call rests on the fitted dose curve; in most records, active means well fitted curve in the direction sought with a large enough effect; inconclusive means small, poorly fitted or top-dose-only effect, or another doubt; inactive means no such curve, though single readings can be large; an effect the other way counts as inactive or inconclusive. Potency means the concentration at half of the fitted maximal effect.

For CCn1c(CCNC(=O)c2ccc(Cl)c(Cl)c2)nnc1SCCOc1ccc(OC)cc1 the results were SW480 rereplic -1%, KB-3-1 tox 21µM*, MCF10A rerep -1%, KB-V1 cytotox 5.8µM* and PINK1 modulator -1%[38.3 µM].
CCNc1ncc2nc(-c3cn(C)c4ccccc34)c(=O)n(Cc3cccc(OC)c3)c2n1 was read as PINK1 modulator 4%.
Screening Cc1nc(NC(=S)NC(=O)c2cncc(Br)c2)ccc1Br returned SW480 rereplic 7%, KB-3-1 tox inconclusive, MCF10A rerep 0%, KB-V1 cytotox 3.7µM* and PINK1 modulator -1%.
Screening CC1CC(O)CC(C)(C)C1 (stereo not drawn) returned SW480 rereplic 6% and MCF10A rerep 2%.
`Cc1ccc(OCC(=O)NCC(=O)OCc2cc(=O)n3nc(C(C)C)sc3n2)cc1` gave KB-3-1 tox inactive, KB-V1 cytotox inconclusive and PINK1 modulator 3%.
For CC(=O)N1c2ccc3ccccc3c2C(C)CC12CCCCC2 (stereo not drawn) the results were SW480 rereplic -2%, KB-3-1 tox inactive, MCF10A rerep inconclusive, KB-V1 cytotox inactive and PINK1 modulator -2%.
`CN1C(=O)C(CC(=O)Nc2ccc(Cl)cc2)N(Cc2ccco2)C1=S` (stereo not drawn) gave SW480 rereplic 140%, KB-3-1 tox inactive, MCF10A rerep 21µM*, KB-V1 cytotox inactive and PINK1 modulator 2%.
Screening O=C(/C=C/c1ccc(Br)cc1)c1ccc(NC2=NCCCS2)cc1 returned SW480 rereplic 4.6µM*, KB-3-1 tox 21µM*, MCF10A rerep 5.2µM*, KB-V1 cytotox inactive and PINK1 modulator -1%.
COc1cccc(CNC(=O)Cn2c(=O)nc(-c3ccccc3F)c3cc(Cl)ccc32)c1 was read as PINK1 modulator 2%.
Screening COc1cccc(CSc2nc3ccncc3n2CC(=O)Nc2ccc(OC)c(OC)c2OC)c1 returned KB-3-1 tox inactive, KB-V1 cytotox inactive and PINK1 modulator 0%.
`O=C(Nc1ccc(F)c(S(=O)(=O)N2CCOCC2)c1)C1CCCCC1` gave SW480 rereplic -1%, KB-3-1 tox inactive, MCF10A rerep 11%, KB-V1 cytotox 18µM* and PINK1 modulator 0%.
`COc1ccccc1N1CCN(C(c2ccc(Cl)cc2)c2nnnn2C(C)(C)C)CC1` (stereo not drawn) gave SW480 rereplic 16%, KB-3-1 tox inconclusive, MCF10A rerep -13%, KB-V1 cytotox 18µM* and PINK1 modulator 4%.
Screening O=S(=O)(c1ccccc1)N1CCN(S(=O)(=O)c2ccccc2)c2ccccc21 returned SW480 rereplic 16%, KB-3-1 tox inactive, MCF10A rerep -6%, KB-V1 cytotox 21µM* and PINK1 modulator -1%.
`COc1cc(/C=N/n2cnc3scc(-c4cccs4)c3c2=O)cc(OC)c1OC` gave SW480 rereplic inconclusive, KB-3-1 tox 4.6µM*, MCF10A rerep 12%, KB-V1 cytotox inconclusive and PINK1 modulator 7%.
`O=C(Nc1ccc(Cl)cc1C(=O)NCC1CCCO1)c1ccco1` (stereo not drawn) gave SW480 rereplic -3%, KB-3-1 tox inconclusive, MCF10A rerep inconclusive, KB-V1 cytotox 8.2µM* and PINK1 modulator 3%[38.3 µM].
`CCNC(=S)N1CCN(S(=O)(=O)c2cccc(C(F)(F)F)c2)CC1` gave SW480 rereplic -1%, KB-3-1 tox inactive, MCF10A rerep 4%, KB-V1 cytotox 23µM* and PINK1 modulator -1%.
For COc1ccccc1OCc1ccc(C(=O)NC(C)(C)C)o1 the results were SW480 rereplic -5%, KB-3-1 tox inactive, MCF10A rerep -18%, KB-V1 cytotox inactive and PINK1 modulator 4%.
Screening CC1CCCCN1CCCNC(=O)c1ccc2c(c1)sc1nc(-c3ccc(F)cc3)cn12 (stereo not drawn) returned KB-3-1 tox inactive, KB-V1 cytotox 21µM* and PINK1 modulator 1%.
For O=C(Nc1ccccc1)c1cc(C2CCCCN2C(=O)CCc2ccccc2)on1 (stereo not drawn) the results were KB-3-1 tox inactive, KB-V1 cytotox inactive and PINK1 modulator 1%.
Screening O=C(c1cc(-c2cccc(Cl)c2)nc2ccccc12)N1CCN(c2ccccn2)CC1 returned SW480 rereplic inconclusive, KB-3-1 tox inactive, MCF10A rerep inconclusive, KB-V1 cytotox inconclusive and PINK1 modulator 3%.
Screening O=C(Nc1ccccc1Cl)c1cc(C2CCCCN2C(=O)c2ccccc2)on1 (stereo not drawn) returned KB-3-1 tox inactive, KB-V1 cytotox inactive and PINK1 modulator 0%.
`N#Cc1c(N)n(-c2cccc(Cl)c2)c2nc3ccccc3nc12` gave KB-3-1 tox inactive, KB-V1 cytotox inactive and PINK1 modulator -5%.
`Cn1ccsc1=NC(=O)c1ccc([N+](=O)[O-])o1` gave SW480 rereplic 9.2µM*, KB-3-1 tox inconclusive, MCF10A rerep 7.3µM*, KB-V1 cytotox inconclusive and PINK1 modulator 0%.
For O=C(CN1CCC(C(=O)c2ccc(F)cc2)CC1)Nc1ccccc1 the results were SW480 rereplic 1%, KB-3-1 tox inactive, MCF10A rerep 2%, KB-V1 cytotox 4.6µM* and PINK1 modulator 0%[38.3 µM].
CCC(=O)OCOc1ccc(/C=C2/CCC(CN(C)C)C2=O)cc1 (stereo not drawn) was read as SW480 rereplic 12µM*, KB-3-1 tox inconclusive, MCF10A rerep inconclusive, KB-V1 cytotox inconclusive and PINK1 modulator -2%.
Screening CCN=c1scc(-c2ccccc2)n1/N=C/c1ccccn1 returned SW480 rereplic -3%, KB-3-1 tox 8.2µM*, MCF10A rerep 21µM*, KB-V1 cytotox inconclusive and PINK1 modulator 0%.
For O=C(CSC1=NS(=O)(=O)c2ccccc2N1)Nc1ccccc1F the results were SW480 rereplic 4%, KB-3-1 tox inactive, MCF10A rerep 2%, KB-V1 cytotox inactive and PINK1 modulator 0%.
